In assay [1] the target is Aldehyde dehydrogenase, mitochondrial (Homo sapiens) (UniProt P05091). The experiment in a line: qHTS for Inhibitors of the Aldehyde Dehydrogenase Family (ALDH2) Primary screen (AID 2061308).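 Further: plate controls were vehicle for no effect and reference inhibitor for full effect; nearly all actives have a fitted effect of over 55% in size.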 On the technique in general: In qHTS, concentration-response curves come from the screen itself.
Assay [2] deals with Retinaldehyde dehydrogenase 3 (Homo sapiens) (UniProt P47895). The experiment in a line: qHTS for Inhibitors of the Aldehyde Dehydrogenase Family (ALDH1A3) Primary screen (AID 2061315).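 Further: plate controls were DMSO vehicle for no effect and reference inhibitor for full effect.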
The nature of assay [3]: BET inhibitor-based combinations targeting novel dependencies in MECOM-rearranged (r) AML: SET-2 cell line (AID 2202231). Further: nearly all actives have a fitted effect of over 35% in size. Further: potency means the concentration at half of the fitted maximal effect.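 On viability: plate controls were DMSO treated cells for no effect and wells without cells for full effect.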 Particulars: SET-2 AML cells viability, CellTiter-Glo luminescence, 48 h; viability: hits give low values, concentration not given here. In outline:
(§1)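 Cells were plated at 500 per well and exposed to an 11-point dose series of each drug for 48 hr. Viability was measured by CellTiter-Glo luminescence, normalized to DMSO and empty-well controls, and summarized as AUC and per-cell-line Z-AUC.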
A general note: Cellular ATP, detected with luciferase, serves as a proxy for viable cell number.

Assay [4] can be described thus: BET inhibitor-based combinations targeting novel dependencies in MECOM-rearranged (r) AML: OCI-AML3 cell line (AID 2202232). Further: nearly all actives have a fitted effect of over 35% in size. Further: potency means the concentration at half of the fitted maximal effect. Particulars: Potency: OCI-AML3 viability. The method in brief: as §1
Assay [5] is described as follows: BET inhibitor-based combinations targeting novel dependencies in MECOM-rearranged (r) AML: MV-4-11 cell line (AID 2202233). Further: nearly all actives have a fitted effect of over 45% in size. Further: potency means the concentration at half of the fitted maximal effect. In outline:
(§2)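 Activity is given as area under the curve and as Z-AUC, mean-centred within each cell line. It comes from 11-point dose curves normalized to DMSO and empty wells. CellTiter-Glo luminescence was read after 48 hr drug exposure of 500 cells/well.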

Assay [6] is described as follows: BET inhibitor-based combinations targeting novel dependencies in MECOM-rearranged (r) AML: HNT-34 cell line (AID 2202234). Further: nearly all actives have a fitted effect of over 35% in size. Further: potency means the concentration at half of the fitted maximal effect. The method in brief: as §2
The nature of assay [7]: BET inhibitor-based combinations targeting novel dependencies in MECOM-rearranged (r) AML: UCSD-AML1 cell line (AID 2202235). Further: nearly all actives have a fitted effect of over 40% in size. Further: potency means the concentration at half of the fitted maximal effect. In outline:
as §2

Assay [8] is described as follows: BET inhibitor-based combinations targeting novel dependencies in MECOM-rearranged (r) AML: AML-191 cell line (AID 2202236; further: nearly all actives have a fitted effect of over 35% in size; further: potency means the concentration at half of the fitted maximal effect). In outline: as §1
Assay [9] can be described thus: BET inhibitor-based combinations targeting novel dependencies in MECOM-rearranged (r) AML: AML-194 cell line (AID 2202237; further: nearly all actives have a fitted effect of over 40% in size; further: potency means the concentration at half of the fitted maximal effect). In outline: as §1
Assay [10] has as its target Aldehyde dehydrogenase 1A1 (Homo sapiens) (UniProt P00352). The experiment in a line: qHTS for Inhibitors of the Aldehyde Dehydrogenase Family (ALDH1A1) Confirmatory screens (AID 2061316). Further: potency means the concentration at half of the fitted maximal effect; nearly all actives have a fitted effect of over 65% in size.

Records with an inconclusive call do not appear. A number with no mark means an inactive call. The source made the active and inactive calls. The call rests on the fitted dose curve; in most records, active means well fitted curve in the direction sought with a large enough effect; inconclusive means small, poorly fitted or top-dose-only effect, or another doubt; inactive means no such curve, though single readings can be large; an effect the other way counts as inactive or inconclusive.

For orientation: viability means a read-out of living cells in per cent, often relative to untreated cells.

For `CCCCNc1ncc2c(-c3ccc(F)cc3)nn(CC3CCC(N)CC3)c2n1` (stereo not drawn), the Potency entry in assay [1] and in assay [2] was “inactive” each time. Besides, the Potency in [3] is 14.4 µM (active); in [4], 9.1 µM (active); in [5], 0.129 µM (active); in assay [6] it was 4.56 µM (active); in assay [7], 6.45 µM (active); in [8], 5.74 µM (active). Further, in assay [9], the Potency was 5.74 µM (active).
In the case of `NC[C@@](O)(c1ccc(Cl)cc1)c1ccc(-c2cn[nH]c2)cc1`, the Potency result in assay [1] and in [2] was “inactive” throughout. Further, the Potency in [3] is 7.42 µM (active); in [4] it was 5.25 µM (active); in assay [5], 4.68 µM (active); in assay [6], 4.17 µM (active); in assay [8], 7.42 µM (active); in [9], 6.61 µM (active).
For the molecule `Cc1cc(-c2nc3cc(F)ccc3s2)ccc1NC(=O)[C@@H](N)CCCCN`, the Potency result in assay [1] and in assay [2] was “inactive” each time. The Potency was 13.2 µM (active) in [3]; 14.8 µM (active) in assay [4]; 13.2 µM (active) in assay [5]; 8.33 µM (active) in assay [6]; 14.8 µM (active) in [7]; 16.6 µM (active) in [8]. Further, the Potency in assay [9] was 16.6 µM (active).
As to `O=C(NCc1ccc(S(=O)(=O)c2cccc(C(F)(F)F)c2)cc1)c1cnc2[nH]ncc2c1`, the Potency entry in assay [1] and in [2] was “inactive” each time. In addition, in [3], the viability was 110%. Further, the Potency in assay [4] is 0.0148 µM (active); in assay [5] it was 0.0833 µM (active); in assay [6] it was 0.0263 µM (active); in assay [7], 0.0209 µM (active); in assay [8], 0.0148 µM (active); in assay [9], 0.742 µM (active).
As for `Cc1cc(C(=O)Nc2cc(Nc3ccc4c(/C=C/c5ccccn5)n[nH]c4c3)ccc2F)n(C)n1`, the Potency result in assay [1] and in [2] was “inactive” throughout. The Potency was 18.6 µM (active) in assay [3]; 18.6 µM (active) in assay [4]; 16.6 µM (active) in [5]; 7.42 µM (active) in [6]; 6.61 µM (active) in assay [7]; 16.6 µM (active) in assay [8].
As to `Cc1ccc(C(=O)Nc2ccc(CN3CCN(C)CC3)c(C(F)(F)F)c2)cc1C#Cc1cnc2[nH]ncc2c1`, the Potency result in assay [1] and in assay [2] was “inactive” throughout. The Potency in assay [3] is 4.17 µM (active); in [4], 0.934 µM (active); in [5], 0.0023 µM (active); in [7] it was 0.105 µM (active); in assay [8], 0.0934 µM (active); in assay [9], 0.148 µM (active).
In the case of `CCCCCCCCCCCCCCCCOCCCOP(=O)(O)COC(CO)Cn1ccc(N)nc1=O` (stereo not drawn), the Potency entry in [1], in assay [2], in [5], in assay [6], in [8] and in assay [9] was “inactive” throughout. Further, in assay [3], the viability was 118%. Also, the Potency in assay [4] was 20.9 µM (active); in [7], 10.5 µM (active).
As to `Clc1cccc(-c2ccc(-c3nnc(CCCc4ccc5cccnc5n4)o3)cc2)c1`, the Potency result in [1], in assay [2], in assay [4], in assay [5], in [6] and in assay [7] was “inactive” each time. The Potency result in assay [8] and in assay [9] was “inactive” each time. Moreover, the viability in [3] is 119%.
With `Cc1ccc(N[S+](=O)([O-])c2cc3c(cc2NC2CC2)NC(=O)CC3)cc1C`, the Potency result in assay [1] and in assay [2] was “inactive” in each case. Moreover, the Potency in assay [10] was 28.3 µM (active).
Regarding `O=C1Nc2nc(-c3c(O)cccc3OCC3CC3)cc([C@@H]3CCCNC3)c2CO1`, the Potency result in assay [1] and in [2] was “inactive” in each case. The Potency is 20.9 µM (active) in assay [3]; 16.6 µM (active) in assay [4]; 5.9 µM (active) in assay [5]; 18.6 µM (active) in assay [6]; 18.6 µM (active) in [8]; 18.6 µM (active) in assay [9].
For `COCCNCc1ccc(-c2cc3nccc(Oc4ccc(NC(=S)NC(=O)Cc5ccc(F)cc5)cc4F)c3s2)nc1`, the Potency result in [1] and in [2] was “inactive” throughout. Also, the Potency in assay [3] was 4.68 µM (active); in assay [4], 2.63 µM (active); in assay [5] it was 0.132 µM (active); in [7], 2.95 µM (active); in assay [8] it was 2.35 µM (active); in assay [9], 2.63 µM (active).
With `COc1cc(Oc2ccnc3cc(OC)c(OC)cc23)ccc1NC(=O)NC(C)c1nccs1` (stereo not drawn), the Potency result in assay [1], in assay [2] and in assay [7] was “inactive” throughout. Moreover, the Potency in [3] is 10.5 µM (active); in assay [4] it was 10.5 µM (active); in assay [5], 11.8 µM (active); in assay [6], 13.2 µM (active); in [9] it was 13.2 µM (active).
In the case of `COc1cc2ncnc(Nc3cccc(Cl)c3F)c2cc1OC(=O)N1CCN(C)C[C@H]1C`, the Potency entry in assay [1], in assay [2], in [8] and in assay [9] was “inactive” each time. Moreover, the viability in assay [3] is 103%. For the same molecule, the Potency in assay [4] is 13.2 µM (active); in assay [5] it was 13.2 µM (active); in assay [6], 16.6 µM (active).
For the molecule `C[C@@H]1COCCN1c1cc(C2(S(C)(=N)=O)CC2)nc(-c2ccnc3[nH]ccc23)n1` (stereo partly drawn), the Potency entry in [1] and in assay [2] was “inactive” throughout. In addition, the Potency was 2.63 µM (active) in assay [3]; 1.86 µM (active) in [4]; 2.35 µM (active) in assay [5]; 2.63 µM (active) in [8]; 5.25 µM (active) in assay [9].
Turning to `O=C(CO)N1CCC(c2[nH]nc(-c3ccc(Cl)cc3)c2-c2ccncn2)CC1`, the Potency result in [1], in assay [2], in assay [4], in assay [5], in [6] and in assay [7] was “inactive” throughout. For the same molecule, the Potency result in assay [8] and in [9] was “inactive” each time. The viability in assay [3] was 101%.
`Cc1cc(CN2CCN(c3c(Br)cnc4nc(-c5ccc(N6CCN(C)CC6)cc5)[nH]c34)CC2)no1`: the Potency result in assay [1] and in assay [2] was “inactive” each time. Besides, the Potency in assay [3] is 9.34 µM (active); in assay [4], 8.33 µM (active); in [5], 0.332 µM (active); in assay [7] it was 2.63 µM (active); in assay [8], 5.25 µM (active); in [9], 4.17 µM (active).
